From PubChem BioAssay (EPA / NIEHS)
The source made the active and inactive calls. Rule for the calls: active = hit-call score of the fitted dose curve at least 0.9, where 1 is the maximum; inactive = score below 0.9.

Legend:
[1] = ATG_CRE_CIS: Attagene CIS-FACTORIAL HepG2 Assay for human cAMP Responsive Element (CRE) binding protein 3 (AID 2282926); conditions: HepG2 CRE cis-reporter, Attagene multiplexed mRNA; actives raise or lower the signal
Method in brief: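 Endogenous CRE-binding activity in HepG2 is reported through a cis-regulated transfected reporter. Following a day of exposure, mRNA levels are determined by reverse transcription PCR and fluorescent fragment analysis; fits run in both directions versus DMSO.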

[2] = target: CCAAT/enhancer-binding protein beta (Homo sapiens) (UniProt P17676); experiment: ATG_C_EBP_CIS: Attagene CIS-FACTORIAL HepG2 Assay for human CCAAT/Enhancer Binding Protein (C/EBP) beta (AID 2282927); conditions: HepG2 Attagene cis-factorial transcription factor reporter; actives raise or lower the signal
Method in brief: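 HepG2, transient MRTU transfection, 24 h treatment. RT-PCR plus CE fluorescence; DMSO negative control, bidirectional fit.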

[3] = ATG_CMV_CIS: Attagene CIS-FACTORIAL HepG2 Assay for human CMV (Internal Marker) (AID 2282928); conditions: HepG2 CMV promoter reporter, transcription factor profiling; actives raise or lower the signal;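 note: endpoint acts as a background internal control marker rather than a target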
Method in brief: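 Cell system: HepG2, transiently transfected multiple reporter units under cis promoters. Exposure: 24 h. Detection: RT-PCR, FAM labeling, HpaI digestion, capillary electrophoresis. Analysis: bidirectional, DMSO baseline.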

[4] = ATG_DR4_LXR_CIS: Attagene CIS-FACTORIAL HepG2 Assay for human Liver X Receptor (LXR), DR4 submotif (AID 2282929); conditions: HepG2 Attagene DR4 cis-reporter, mRNA transcription; actives raise or lower the signal
Method in brief: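 Total RNA from 24 h-treated, MRTU-transfected HepG2 cells underwent reverse transcription, PCR, fluorescent primer extension and restriction digestion before capillary electrophoresis. Both increases and decreases in reporter signal were fitted against DMSO.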

[5] = target: Aryl hydrocarbon receptor (Homo sapiens) (UniProt P35869); experiment: ATG_Ahr_CIS: Attagene CIS-FACTORIAL HepG2 Assay for human Aryl Hydrocarbon Receptor (Ahr) (AID 2282930); conditions: HepG2 AhR cis-factorial reporter transcription; actives raise or lower the signal
Method in brief: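 Endogenous factor activity is tracked through cis-promoter reporter units transfected into HepG2 cells. Transcript levels at 24 h are read by fluorescent RT-PCR and capillary electrophoresis, with activity in either direction scored relative to DMSO.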

[6] = ATG_AP_1_CIS: Attagene CIS-FACTORIAL HepG2 Assay for human Activator Protein 1 (AP-1) (AID 2282931); conditions: HepG2 Attagene cis-factorial AP-1 reporter mRNA; actives raise or lower the signal
Method in brief: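 HepG2, transient cis-reporter transfection; 24 h; readout RT-PCR/CE fluorescence; DMSO baseline, gain and loss fitted.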

[7] = ATG_AP_2_CIS: Attagene CIS-FACTORIAL HepG2 Assay for human Activator Protein 2 (AP-2) (AID 2282932); conditions: HepG2 AP-2 cis-reporter, Attagene transcription factor profiling; actives raise or lower the signal
Method in brief: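 HepG2 cells transiently transfected with cis-element reporter units and exposed for 24 h. Reporter mRNA measured by RT-PCR, FAM labelling, HpaI digestion and capillary electrophoresis. Changes in either direction fitted relative to DMSO.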

[8] = target: Transcription factor E2F1 (Homo sapiens) (UniProt Q01094); experiment: ATG_E2F_CIS: Attagene CIS-FACTORIAL HepG2 Assay for human E2F Transcription Factor 1 (AID 2282935); conditions: HepG2 Attagene cis-reporter, E2F reporter RNA transcripts; actives raise or lower the signal
Method in brief: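 Endogenous E2F1 activity read through cis-promoter reporter units transfected into HepG2. After 24 h compound treatment, reporter mRNA measured by RT-PCR, HpaI digestion and capillary electrophoresis. Bidirectional fit versus DMSO.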

[9] = ATG_E_Box_CIS: Attagene CIS-FACTORIAL HepG2 Assay for human Enhancer Box (E-box) (AID 2282936); conditions: HepG2 E-box cis-reporter transcription, actives raise or lower the signal
Method in brief: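 HepG2 cells transiently transfected with multiplexed cis-element reporter units, dosed 24 h; reporter mRNA quantified by RT-PCR, 6-FAM labelling, HpaI digestion and capillary electrophoresis. E-box (USF1) signal fitted bidirectionally vs DMSO.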

[10] = ATG_M_61_CIS: Attagene CIS-FACTORIAL HepG2 Assay for M61 Transcription Factor (Internal Marker) (AID 2282937); conditions: HepG2 Attagene CIS-FACTORIAL M61 internal marker reporter; actives raise or lower the signal
Method in brief: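 Transfect HepG2 with MRTUs; dose 24 h; isolate RNA; reverse-transcribe with DNase I treatment; PCR-amplify, FAM-label and cut with HpaI for 2 h at 37 C; resolve by CE. Bidirectional fitting against DMSO.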

[11] = ATG_EGR_CIS: Attagene CIS-FACTORIAL HepG2 Assay for human Early Growth Response 1 (EGR1) (AID 2282938); conditions: HepG2 Attagene CIS-FACTORIAL EGR reporter mRNA; actives raise or lower the signal
Method in brief: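 After a 24 h treatment of transiently transfected HepG2 cells, total RNA was reverse-transcribed and reporter sequences PCR-amplified, labelled and run on capillary electrophoresis. Reporters sit under cis-regulatory promoters sensing endogenous factors.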

[12] = ATG_M_19_CIS: Attagene CIS-FACTORIAL HepG2 Assay for M19 Transcription Factor (Internal Marker) (AID 2282939); conditions: HepG2 Attagene CIS-FACTORIAL M19 internal marker reporter; actives raise or lower the signal
Method in brief: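 Internal marker readout, fitted in both directions against DMSO, from HepG2 cells carrying transfected cis-element reporter constructs; RT-PCR and capillary electrophoresis of reporter mRNA after 24 h exposure.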

[13] = ATG_Ets_CIS: Attagene CIS-FACTORIAL HepG2 Assay for human Erythroblast Transformation Specific (ETS) (AID 2282941); conditions: HepG2 ETS cis-reporter transcription, actives raise or lower the signal
Method in brief: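 After transient cis-reporter transfection, HepG2 cells receive test chemical for 24 h. Reporter mRNA levels, measured by RT-PCR and capillary electrophoresis fluorescence, are analysed bidirectionally relative to the DMSO baseline.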

[14] = target: Hepatocyte nuclear factor 3-beta (Homo sapiens) (UniProt Q9Y261); experiment: ATG_FoxA2_CIS: Attagene CIS-FACTORIAL HepG2 Assay for human Forkhead box A2 (FOXA2) (AID 2282942); conditions: HepG2 cis-reporter transcription factor activity, 24 h; actives raise or lower the signal
Method in brief: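 24 h dosing of HepG2 bearing cis-reporter constructs; mRNA readout by RT-PCR/CE fluorescence; bidirectional fit, DMSO baseline.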

[15] = ATG_FoxO_CIS: Attagene CIS-FACTORIAL HepG2 Assay for human Forkhead box O (FoxO) (AID 2282943); conditions: HepG2 Attagene cis-reporter, FoxO element, mRNA; actives raise or lower the signal
Method in brief: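 Transfected HepG2 reporter cells exposed to test chemical for 24 h; reporter RNA measured by reverse transcription, PCR and fluorescent capillary electrophoresis; curves fitted for increases and decreases against DMSO.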

[16] = ATG_GATA_CIS: Attagene CIS-FACTORIAL HepG2 Assay for human GATA Binding Protein (AID 2282944); conditions: HepG2 GATA cis-element reporter, Attagene multiplex mRNA; actives raise or lower the signal
Method in brief: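 Reporter transcripts from a GATA cis-regulated unit, among multiplexed reporters in transfected HepG2 cells, were measured by RT-PCR with capillary electrophoresis after 24 h dosing. Induction or loss scored relative to DMSO.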

[17] = ATG_GLI_CIS: Attagene CIS-FACTORIAL HepG2 Assay for human Zinc Finger Protein GLI1 (AID 2282945); conditions: HepG2, Attagene cis-factorial reporter mRNA, GLI element; actives raise or lower the signal
Method in brief: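 Transiently transfected HepG2 cells report endogenous transcription factor activity via cis-element-driven reporter units. After 24 h compound exposure, reporter mRNA was measured by RT-PCR with capillary electrophoresis; bidirectional fitting against DMSO baseline.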

[18] = target: Retinoic acid receptor alpha (Homo sapiens) (UniProt P10276); experiment: ATG_DR5_RAR_CIS: Attagene CIS-FACTORIAL HepG2 Assay for human Retinoic Acid Receptor Alpha (RARE), DR5 submotif (AID 2282934); conditions: HepG2 Attagene cis-factorial RARE DR5 reporter, mRNA; actives raise or lower the signal
Method in brief: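 After 24 h of chemical exposure, transiently transfected HepG2 cells were lysed for total RNA; the DR5-regulated reporter transcript was quantified via RT-PCR and capillary electrophoresis, with activity fitted bidirectionally against DMSO.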

[19] = ATG_BRE_CIS: Attagene CIS-FACTORIAL HepG2 Assay for human Bone Morphogenetic Protein (BMP) Response Element (BRE) (AID 2282933); conditions: HepG2 BMP response element reporter, Attagene transcription factor profiling; actives raise or lower the signal
Method in brief: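 Endogenous transcription factor activity read in transiently transfected HepG2 cells after 24 h chemical exposure. Bidirectional curve fitting against DMSO; readout is reporter transcript level by RT-PCR with capillary electrophoresis of labelled products.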

Measured: outcome

Sequence of Transcription factor E2F1 (Homo sapiens) (Q01094 whole entry, looked up): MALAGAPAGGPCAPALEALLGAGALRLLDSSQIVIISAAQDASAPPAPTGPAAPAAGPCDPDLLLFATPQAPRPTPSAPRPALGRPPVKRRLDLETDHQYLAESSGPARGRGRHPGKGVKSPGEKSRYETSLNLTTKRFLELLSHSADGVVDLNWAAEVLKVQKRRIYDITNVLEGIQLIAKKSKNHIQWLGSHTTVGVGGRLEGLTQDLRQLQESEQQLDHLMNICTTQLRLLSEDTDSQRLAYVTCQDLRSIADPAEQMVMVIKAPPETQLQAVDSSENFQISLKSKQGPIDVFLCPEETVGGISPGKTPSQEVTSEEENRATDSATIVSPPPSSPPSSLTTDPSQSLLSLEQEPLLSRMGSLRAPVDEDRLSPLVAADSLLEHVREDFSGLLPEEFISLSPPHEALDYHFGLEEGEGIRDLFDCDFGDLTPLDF
Sequence of Hepatocyte nuclear factor 3-beta (Homo sapiens) (Q9Y261 whole entry, looked up): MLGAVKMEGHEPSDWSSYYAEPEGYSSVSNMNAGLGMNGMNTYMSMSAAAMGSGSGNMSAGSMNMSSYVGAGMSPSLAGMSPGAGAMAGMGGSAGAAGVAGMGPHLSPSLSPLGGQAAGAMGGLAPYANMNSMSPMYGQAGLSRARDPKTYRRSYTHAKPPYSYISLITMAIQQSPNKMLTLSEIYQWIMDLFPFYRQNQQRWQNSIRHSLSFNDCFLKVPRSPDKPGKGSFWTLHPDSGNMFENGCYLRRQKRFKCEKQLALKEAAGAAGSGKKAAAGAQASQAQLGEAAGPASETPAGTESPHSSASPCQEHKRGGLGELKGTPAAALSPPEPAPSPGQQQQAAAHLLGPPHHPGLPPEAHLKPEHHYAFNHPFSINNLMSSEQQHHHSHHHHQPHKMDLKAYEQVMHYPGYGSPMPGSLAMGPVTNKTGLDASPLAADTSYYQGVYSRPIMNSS
Sequence of Aryl hydrocarbon receptor (Homo sapiens) (P35869 whole entry, looked up): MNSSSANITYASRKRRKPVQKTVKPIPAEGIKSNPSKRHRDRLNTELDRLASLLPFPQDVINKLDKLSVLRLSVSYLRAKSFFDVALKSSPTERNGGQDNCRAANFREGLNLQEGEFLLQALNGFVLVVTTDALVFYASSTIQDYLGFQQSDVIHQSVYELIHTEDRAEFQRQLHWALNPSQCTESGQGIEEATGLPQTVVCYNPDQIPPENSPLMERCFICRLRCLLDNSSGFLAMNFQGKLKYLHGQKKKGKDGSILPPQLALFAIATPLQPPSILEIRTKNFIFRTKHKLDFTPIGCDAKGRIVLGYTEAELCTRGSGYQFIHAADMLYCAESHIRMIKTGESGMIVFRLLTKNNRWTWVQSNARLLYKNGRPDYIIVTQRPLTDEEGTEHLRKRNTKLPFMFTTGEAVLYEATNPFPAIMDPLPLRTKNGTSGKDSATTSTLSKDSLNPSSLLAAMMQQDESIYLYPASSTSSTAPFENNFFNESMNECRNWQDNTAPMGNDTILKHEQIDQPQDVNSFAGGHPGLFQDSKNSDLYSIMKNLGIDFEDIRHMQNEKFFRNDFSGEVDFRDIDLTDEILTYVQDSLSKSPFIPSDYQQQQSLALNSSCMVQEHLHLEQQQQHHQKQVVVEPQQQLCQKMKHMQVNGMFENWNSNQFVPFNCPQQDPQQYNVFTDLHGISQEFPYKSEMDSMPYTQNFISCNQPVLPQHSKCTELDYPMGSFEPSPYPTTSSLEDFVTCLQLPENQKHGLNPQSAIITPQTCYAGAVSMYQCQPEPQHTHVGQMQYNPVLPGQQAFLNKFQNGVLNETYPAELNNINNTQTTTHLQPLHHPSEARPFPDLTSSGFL
Sequence of CCAAT/enhancer-binding protein beta (Homo sapiens) (P17676 whole entry, looked up): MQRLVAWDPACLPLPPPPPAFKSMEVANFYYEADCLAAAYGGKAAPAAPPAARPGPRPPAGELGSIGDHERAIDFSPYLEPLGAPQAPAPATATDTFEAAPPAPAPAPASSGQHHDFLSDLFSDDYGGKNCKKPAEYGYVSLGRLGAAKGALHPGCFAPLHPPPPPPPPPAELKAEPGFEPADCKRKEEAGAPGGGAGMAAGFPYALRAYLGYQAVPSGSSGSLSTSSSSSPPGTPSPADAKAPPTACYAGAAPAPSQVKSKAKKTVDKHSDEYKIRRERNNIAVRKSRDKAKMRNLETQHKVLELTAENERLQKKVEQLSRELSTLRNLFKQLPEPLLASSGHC
Sequence of Retinoic acid receptor alpha (Homo sapiens) (P10276 whole entry, looked up): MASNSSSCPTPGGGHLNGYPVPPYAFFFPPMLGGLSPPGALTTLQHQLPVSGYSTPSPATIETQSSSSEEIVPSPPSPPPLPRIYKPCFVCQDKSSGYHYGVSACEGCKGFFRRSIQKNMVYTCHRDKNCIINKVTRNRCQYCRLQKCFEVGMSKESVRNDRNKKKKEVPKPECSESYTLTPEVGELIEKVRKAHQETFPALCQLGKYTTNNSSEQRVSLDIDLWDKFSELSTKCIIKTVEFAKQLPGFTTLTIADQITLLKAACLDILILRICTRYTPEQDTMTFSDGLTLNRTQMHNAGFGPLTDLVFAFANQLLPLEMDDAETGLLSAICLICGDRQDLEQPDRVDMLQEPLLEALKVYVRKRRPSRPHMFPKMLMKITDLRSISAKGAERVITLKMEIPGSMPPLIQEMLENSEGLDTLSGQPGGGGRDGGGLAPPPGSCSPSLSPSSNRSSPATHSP

CC(C)CC(C)CC(O)CC(C)C (stereo not drawn)
not listed: [18] | [19]
inactive: all other assays above

O=c1[nH]c(=O)c2cn[nH]c2[nH]1
not listed: [19]
inactive: all other assays above

O=P(O)(O)O
not listed: [18]
inactive: all other assays above

CCCCC(CC)(CO)CO
not listed: [12] | [13] | [16] | [19]
inactive: all other assays above
